The text below walks through data of PubChem BioAssay (NCI).

The panel holds about 83,000 compounds, 20% with a hit somewhere; the sample as a whole holds those more often.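 Percent growth is the endpoint: 0 to 100 indicates growth inhibition (40 means 60% inhibition), 0 means no net growth, and negative values indicate cell death.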 A number with no mark means an inactive call. Activity calls are given as the source filed them. The calls were made as follows: active = growth percent below 10; inactive = the rest.

Some test systems named below: SR leukemia; RPMI-8226 leukemia; OVCAR-8 ovarian; OVCAR-5 ovarian; OVCAR-4 ovarian; IGROV1 ovarian; OVCAR-3 ovarian; HS 578T breast; NCI/ADR-RES ovarian; SK-OV-3 ovarian.
Holding throughout (assay): NCI-60 one-dose screen, 48 h (100 = growth as untreated, 0 = no growth, -100 = all killed)
What all share (details): 10 µM

`CCN1CCN(c2nc(NNC(=O)c3cccc(OC)c3)nc(N3CCN(C(c4ccccc4)c4ccccc4)CC3)n2)CC1`: the growth in the test on SR leukemia is -11.8% (active); in the test on RPMI-8226 leukemia, 5.26% (active); in the test with OVCAR-8 ovarian it was 65%; in the test with OVCAR-5 ovarian it was 101%; in the test with OVCAR-4 ovarian, 62.4%; in the test with IGROV1 ovarian, 58.5%. The values for the growth in the test on OVCAR-3 ovarian, with HS 578T breast and with NCI/ADR-RES ovarian were 72.6%, 64.3% and 76.2%, respectively.
In the case of `Cc1cc(=O)oc2cc(OCc3cn(CC(O)CO)nn3)ccc12` (centres undefined), the growth in the test on SR leukemia is 97.9%; with RPMI-8226 leukemia, 92.9%; in the test on OVCAR-8 ovarian, 103%; with OVCAR-5 ovarian it was 113%; in the test with SK-OV-3 ovarian, 100%; in the test on IGROV1 ovarian, 107%. Besides, the growth in the test on OVCAR-3 ovarian was 117%; with HS 578T breast, 27%; in the test on NCI/ADR-RES ovarian, 105%.
Take `FC(F)(F)c1ccc(-c2cnc(Br)nc2NC2CCCCCC2)cc1`: the growth is 51% in the test on SR leukemia; -4.63% (active) with RPMI-8226 leukemia; 24.1% with OVCAR-8 ovarian; 63.2% in the test with OVCAR-5 ovarian; 22.6% with OVCAR-4 ovarian; 36.1% in the test on IGROV1 ovarian. Also, the growth was 10.8% with OVCAR-3 ovarian, 53.4% in the test on HS 578T breast and 77.9% with NCI/ADR-RES ovarian.
`CCCCCCCCCCN=C(c1ccc(N(C)C)cc1)c1ccc(N(C)C)cc1`: the growth with SR leukemia was 23%; in the test with RPMI-8226 leukemia, 24.3%; in the test with OVCAR-8 ovarian it was 30.9%; in the test with OVCAR-5 ovarian, 71.5%; in the test with OVCAR-4 ovarian, 59.8%; in the test with OVCAR-3 ovarian, 2.1% (active). Besides, the growth in the test with HS 578T breast is 26.7%; in the test on NCI/ADR-RES ovarian it was -3.13% (active).
For `COc1ccc2nc(/C=C/c3ccc(N(C)C)cc3)sc2c1`, the growth was 86.1% with SR leukemia; 104% in the test on RPMI-8226 leukemia; 115% in the test with OVCAR-8 ovarian; 97.4% in the test with OVCAR-5 ovarian; 107% in the test on OVCAR-4 ovarian; 82.5% in the test on IGROV1 ovarian. In addition, the growth in the test on OVCAR-3 ovarian was 103%; in the test on HS 578T breast it was 102%; in the test on NCI/ADR-RES ovarian it was 93.1%.
With `COc1ccc(C(=O)/C=C/c2cc(-c3ccc4c(c3)OCO4)n[nH]2)cc1OC`, the growth was -5.36% (active) with SR leukemia; 4.4% (active) with RPMI-8226 leukemia; 47.4% in the test with OVCAR-8 ovarian; 75.9% in the test with OVCAR-5 ovarian; 59.9% in the test with OVCAR-4 ovarian; 44.1% with IGROV1 ovarian. For the same compound, the growth in the test on OVCAR-3 ovarian was 36.6%; in the test with HS 578T breast it was 79.3%; with NCI/ADR-RES ovarian, 57.8%.
As to `COc1ccc(NC(=O)c2sc3nc4c(cc3c2N)C(O)CCC4)cc1` (centres undefined), the growth in the test on SR leukemia was 67.6%; with RPMI-8226 leukemia, 103%; with OVCAR-8 ovarian, 101%; in the test with OVCAR-5 ovarian, 104%; in the test with SK-OV-3 ovarian it was 112%; in the test with IGROV1 ovarian, 106%. For the same compound, the results for the growth in the test on OVCAR-3 ovarian, in the test with HS 578T breast and in the test with NCI/ADR-RES ovarian were 104%, 112% and 102%, respectively.
Turning to `CC1(C)CC(=O)c2c(nc3ccc(Cl)cc3c2-c2ccccc2)C1`, the growth is 69.5% with SR leukemia; 27.5% in the test with RPMI-8226 leukemia; 94.6% in the test on OVCAR-8 ovarian; 89.9% in the test with OVCAR-5 ovarian; 98.8% in the test with OVCAR-4 ovarian; 75.5% with IGROV1 ovarian. Moreover, the values for the growth in the test with OVCAR-3 ovarian, in the test on HS 578T breast and with NCI/ADR-RES ovarian were 108%, 158% and 81.9%, respectively.
Regarding `COc1cc(C)c2sc3ccccc3c(=O)c2c1NCCN(C)C`, the growth in the test on SR leukemia is 3.64% (active); in the test on RPMI-8226 leukemia it was 33.3%; in the test with OVCAR-8 ovarian, 40.5%; in the test with OVCAR-5 ovarian, 87%; in the test with SK-OV-3 ovarian it was 65.7%; in the test on IGROV1 ovarian, 29.3%. The values for the growth in the test with OVCAR-3 ovarian, with HS 578T breast and in the test with NCI/ADR-RES ovarian were 87.4%, 58.6% and 61.9%, respectively.
On to `COc1ccc2nc(C)cc(Nc3ccc(Cl)cc3)c2c1`, for which the growth with SR leukemia is 113%; in the test with RPMI-8226 leukemia it was 102%; in the test with OVCAR-8 ovarian, 101%; in the test on OVCAR-5 ovarian, 101%; in the test on OVCAR-4 ovarian, 90.5%; with IGROV1 ovarian, 98.2%. Further, the results for the growth with OVCAR-3 ovarian, with HS 578T breast and in the test with NCI/ADR-RES ovarian were 105%, 112% and 102%, respectively.
Take `CCCCCCCC/C=C/CCCCCCCCC1=NCCN1CCO`: the growth with SR leukemia was -8.86% (active); in the test with RPMI-8226 leukemia, 52.7%; in the test on OVCAR-8 ovarian, 74.9%; in the test with OVCAR-5 ovarian it was 95.2%; in the test on OVCAR-4 ovarian it was 81.7%; in the test with IGROV1 ovarian it was 63.8%. In addition, the growth with OVCAR-3 ovarian was 83.1%; in the test with HS 578T breast, 81%; in the test with NCI/ADR-RES ovarian it was 81.1%.
For the compound `O=C(Nc1ccc(Oc2ccc(Nc3nc4ccccc4s3)cc2)cc1)Nc1ccc(Cl)c(Cl)c1`, the growth was 8.33% (active) in the test with SR leukemia; 22.2% with RPMI-8226 leukemia; 32.6% in the test on OVCAR-8 ovarian; 70.5% in the test with OVCAR-5 ovarian; 69% with SK-OV-3 ovarian; 39.4% in the test with IGROV1 ovarian. Further, the growth in the test with OVCAR-3 ovarian is 22.8%; with HS 578T breast, 61.9%; in the test with NCI/ADR-RES ovarian, 25.3%.
Consider `COc1ccc(Cn2cc3c(c2-c2ccccc2)CC(C)(C)c2cnoc2-3)cc1`, for which the growth in the test on SR leukemia was 24.5%; in the test with RPMI-8226 leukemia it was 32.2%; in the test with OVCAR-8 ovarian it was 50.4%; in the test with OVCAR-5 ovarian, 78%; in the test with OVCAR-4 ovarian it was 60.4%; with IGROV1 ovarian, 44.6%. The growth in the test with OVCAR-3 ovarian was 6.6% (active); in the test on HS 578T breast, 9.84% (active); with NCI/ADR-RES ovarian it was 18.7%.
For the compound `COc1cc(-c2nc3ccc(C)cc3[nH]2)ccc1OCc1nnc(-c2ccc(CC(C)C)cc2)o1`, the growth was -2.79% (active) in the test with SR leukemia; 68.9% in the test with RPMI-8226 leukemia; 97.8% with OVCAR-8 ovarian; 102% in the test with OVCAR-5 ovarian; 94.4% in the test with SK-OV-3 ovarian; 91.4% with IGROV1 ovarian. Besides, the growth is 101% in the test on OVCAR-3 ovarian, 84% in the test on HS 578T breast and 96% with NCI/ADR-RES ovarian.
In the case of `CCc1ccc(-c2nnc(COc3ccc(-c4nc5ccc(C)cc5[nH]4)cc3OC)o2)cc1`, the growth in the test on SR leukemia was -31.5% (active); with RPMI-8226 leukemia, -6.63% (active); in the test with OVCAR-8 ovarian, 39.9%; in the test with OVCAR-5 ovarian, 92.4%; in the test with SK-OV-3 ovarian, 33.9%; with IGROV1 ovarian, 64.4%. The figures for the growth in the test on OVCAR-3 ovarian, in the test with HS 578T breast and with NCI/ADR-RES ovarian were 41.7%, 28.2% and 42.1%, respectively.
